Article PMC4552634, “A New Set of Chemical Starting Points with Plasmodium falciparum Transmission-Blocking Potential for Antimalarial Drug Discovery” (PLoS ONE, 2015)
About 3,200 (25%) of roughly 13,000 compounds showed an effect of 50% or more. The list shows a part of the results.

Each molecule was assayed on P. falciparum stage V gametocytes. Conditions: 48 h, 5 µM; inhibitor.
Design: BacTiter-Glo ATP luminescence viability of purified stage V gametocytes in 384-well plates, per cent inhibition versus DMSO

Which “% Inhibition” value does the source give for `O=C1C[C@@H]([S+]([O-])Cc2nccs2)N1CCOCCCCCCc1ccc(Cl)cc1` (stereo partly drawn) [TCMDC-139269] here?
Its value is 27.24%.

Which “% Inhibition” value does the source give for `COc1cccc2c1CCN(CCN1CCC(NC(=O)c3ccc(-c4cccc(Cl)c4Cl)cc3)CC1)C2` [TCMDC-135476] here?
The value was 76.97%.

`COc1cc2nc(NC3CCN(Cc4ccccc4)CC3)nc(N)c2cc1OC` [TCMDC-131886] was tested. Which “% Inhibition” value did it give?
The value was 84.09%.

With `CCn1ncc2c(NC3CCOCC3)c(CNC(=O)c3ccnn3C)c(C)nc21` [TCMDC-136560] as the molecule, how does the “% Inhibition” value read?
Its value is 97.63%.

How did the “% Inhibition” value turn out when `COc1cc(Br)ccc1N1CCN(CCCCNC(=O)c2ccc(NC(=O)c3ccc(Cl)cc3)cc2)CC1` [TCMDC-138257] was run?
The value was 6.971%.

Which “% Inhibition” value does the source give for `Cc1cccc2[nH]c(-c3cccc(-c4cccc(NC(=O)c5ccoc5)c4)c3)nc12` [TCMDC-136846] here?
The value was 20.35%.

How did the “% Inhibition” value turn out when `COc1ccc2nccc([C@@H](O)CN3CCC(NCCOc4c(C)cccc4F)CC3)c2c1` [TCMDC-140657] was run?
The value was 37.85%.

How did the “% Inhibition” value turn out when `CCCCCC(C)C(C)c1cc(O)c2c(c1)OC(C)(C)CC2(O)c1ccnn1C` (stereo not drawn) [TCMDC-131795] was run?
Its value is -1.098%.

With `COc1c(F)ccc2ncc(Cl)c(CCN3CCC(NCc4ccc5c(n4)NC(=O)CS5)CC3)c12` [TCMDC-141955] as the molecule, how does the “% Inhibition” value read?
Its value is 54.36%.

`CC(=O)Nc1ncc(C(=O)Nc2cccc(-c3cccc(-c4nc5c(C)cccc5[nH]4)c3)c2)s1` [TCMDC-136920] was tested. Which “% Inhibition” value did it give?
The value was 35.18%.

`C=CCc1cc(Cc2cnc(N)nc2N)c2ccc(C)nc2c1OC` [TCMDC-137891] was tested. Which “% Inhibition” value did it give?
Its value is -15.21%.

How did the “% Inhibition” value turn out when `CN(C)CCCOc1cccc(CCNCc2cccc(Oc3ccc(Cl)cc3)c2)c1` [TCMDC-140091] was run?
The value was 58.44%.

`COc1ccc(CCNC(=O)c2cnc3c(c2)nc(-c2cnc(-c4ccccc4)[nH]2)n3CCc2cnc[nH]2)cc1` [TCMDC-139689] was tested. Which “% Inhibition” value did it give?
Its value is -21.36%.

For `CCOC(=O)C1=C(C)NC2=C(C(=O)C(C(=O)OC)C(C)C2)C1c1cc(Br)c(OCC)c(OC)c1` (centres unmarked) [TCMDC-125139], which “% Inhibition” value is on record?
Its value is 94.17%.

Which “% Inhibition” value does the source give for `Cc1ccc(NC(=O)c2ccc3ncccc3c2)cc1OC1CCN(CCC(C)C)CC1` [TCMDC-133975] here?
The value was 32.86%.

For `COc1cccc(-n2ncc3c(N/N=C/c4ccc(CN(C)CCN(C)C)cc4)ncnc32)c1` [TCMDC-138728], which “% Inhibition” value is on record?
Its value is 20.85%.

For `CCOc1cc(C)ccc1C1CCN(CCCCNC(=O)c2ccc(-c3ccc(Cl)cn3)cc2)CC1` [TCMDC-138562], which “% Inhibition” value is on record?
Its value is -60.76%.
